Mtb UGM inh = Mtb UDP-galactopyranose mutase inhibition; inhibition, % at 10 µM; 0.06% of 320,000 active; purified UGM, fluorescence polarization probe displacement; in the data active = inhibition above about 10%, passing the limit was not always enough
Target sequence (P9WIQ1 whole entry, looked up): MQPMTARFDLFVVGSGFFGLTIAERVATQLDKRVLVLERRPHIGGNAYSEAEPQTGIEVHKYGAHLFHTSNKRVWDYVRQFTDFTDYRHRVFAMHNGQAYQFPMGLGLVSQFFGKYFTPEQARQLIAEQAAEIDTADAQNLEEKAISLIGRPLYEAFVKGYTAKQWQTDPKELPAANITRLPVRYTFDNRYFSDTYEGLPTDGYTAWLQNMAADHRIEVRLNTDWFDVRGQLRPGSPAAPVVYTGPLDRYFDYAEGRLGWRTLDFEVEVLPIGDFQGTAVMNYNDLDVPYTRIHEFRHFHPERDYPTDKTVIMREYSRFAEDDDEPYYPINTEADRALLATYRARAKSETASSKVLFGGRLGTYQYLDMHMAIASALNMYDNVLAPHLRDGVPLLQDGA
Mtb bLac sens = beta-lactam sensitization of Mtb H37Rv; M. tuberculosis H37Rv growth with meropenem, percent inhibition; inhibition, % at 25 µM; 0.27% of 330,000 active; AID 434955; call rule not given here;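 also: growth measured after seven days incubation then overnight dye step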
RecA intein inh = blocks M. tuberculosis RecA intein splicing; cell-free RecA intein splicing, fluorescence; inhibition, % (no concentration beside the values); 0.75% of 290,000 active; AID 2221; in the data active = inhibition above about 30%
Rv3671c inh = inhibits the M. tuberculosis serine protease Rv3671c | AID 2606 | P9WHR9 | inhibition, % at 5.96 µM | 0.048% of 320,000 active; in the data active = inhibition above about 38%;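 also: extracellular domain of Rv3671c used as enzyme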
GDH-TPI inh = inhibits GDH-TPI coupling enzymes, artifact for Mtb FBA screen | inhibition, % at 4.8 µM | 1.2% of 360,000 active | AID 588335 | GDH-TPI coupled enzyme counterscreen, NADH absorbance; in the data active = inhibition above about 30%
FBA Mtb inh = inhibitors of M. tuberculosis fructose-bisphosphate aldolase; P9WQA3; purified M. tuberculosis FBA, fluorescence read-out; 2.3% of 360,000 active; inhibition, % at 1 µM; in the data active = inhibition above about 27%
Each line names hits and unclear results; the compound was inactive in the other large screens. Shown are actives, neighbours in structure and some others; about 4% of the full set was active somewhere.

Cc1ccc(S(=O)(=O)N2CCC(=O)N(CCOC(=O)Nc3ccccc3C)CC2)cc1	none
COc1ccc(OCc2cc(C(=O)N3CCOCC3)no2)c(Cl)c1	none
CCOc1ccc(C(=O)NCC2CCCO2)cc1OCC (centres undefined)	none
CCc1cc(N2CCOCC2)cc2c1[nH]c1ccccc12	Mtb bLac sens inconclusive, FBA Mtb inh 96
COc1cc2c(cc1OC)C(c1ccc(-c3cc(Cl)ccc3Cl)o1)=NCC2	none
CCOC(=O)/C(C#N)=C1\C=CN(C)C(C)=N1	GDH-TPI inh 42
Cc1nc(SCC(=O)O)c2oc3ccccc3c2n1	none
COc1ccc2cc3cc(C(=O)NCCCN4CCc5ccccc5C4)sc3nc2c1	none (no result: Mtb UGM inh)
CCOc1ccc(Cc2onc3c2C(=O)CCC3)cc1OCC	FBA Mtb inh active
Cc1ccc2c(c1)c(N=Nc1cccc(C(=O)O)c1)c(O)n2C	none
CCn1c(CCNC(=O)c2ccc(Cl)c(Cl)c2)nnc1SCCOc1ccc(OC)cc1	none (no result: RecA intein inh)
COc1ccc(C(=O)/C=C/NCc2ccc(F)cc2)cc1OC	GDH-TPI inh 34
N#C/C(=C\c1cccs1)C(=O)NCc1cccnc1	GDH-TPI inh 35.8
CCOc1ccc2c(c1)C(NC(C)=O)C(=O)N2CCN1CCOCC1 (centres undefined)	RecA intein inh 43.0 (no result: Rv3671c inh)
COc1cccc(-c2cc(C(=O)NCC3CCCO3)c3ccccc3n2)c1 (centres undefined)	none
COc1ccccc1N1C(=O)C2C(C(=O)c3ccccc3)=NN(c3ccc(Br)cc3)C2C1=O (centres undefined)	Mtb UGM inh 11
O=S(=O)(c1ccc(Br)cc1F)N1CC[C@H](O)C1	none (no result: Mtb UGM inh, Mtb bLac sens, RecA intein inh, Rv3671c inh)
O=C(N/N=C/C=C/c1ccco1)c1cccnc1	GDH-TPI inh 38
CCn1c(=O)c(C(=O)Nc2ccc(C)cc2C)c(O)c2ccccc21	none
CCCCN(CCCC)S(=O)(=O)c1ccc(NC(=O)c2ccc([N+](=O)[O-])cc2Cl)cc1	none
CC(=O)N1CCN(S(=O)(=O)c2ccc(S(=O)(=O)NC3CCCCC3)cc2)CC1	none
Cc1cc(=O)oc2cc(OCC(=O)N3CCN(C(C)c4ccccc4)CC3)c(Cl)cc12 (centres undefined)	FBA Mtb inh active (no result: RecA intein inh)
CN(CCC#N)c1ccc(C=C(C#N)c2cccc(C(F)(F)F)c2)cc1	none (no result: Mtb UGM inh, Mtb bLac sens, RecA intein inh, Rv3671c inh, GDH-TPI inh)
CC(C)(C)c1ccc(-c2nc(C#N)c(N3CCC(C(N)=O)CC3)o2)cc1	Mtb bLac sens inconclusive, FBA Mtb inh 166
C=C(C)COc1ccc2c(C)c(CCC(=O)NC3CC3)c(=O)oc2c1	FBA Mtb inh active
COc1ccc(N=Nc2c(N)nn(C)c2N)cc1	GDH-TPI inh 60 (no result: Mtb UGM inh, Mtb bLac sens, RecA intein inh, Rv3671c inh)
Cc1cccc(CCNC(=O)c2cc(S(=O)(=O)N3CCCC3)cn2C)c1	none
CN1CCC[C@H]1CCNc1ccc2c(=O)c3ccccc3n(C)c2c1	GDH-TPI inh 33, FBA Mtb inh 187 (no result: Mtb UGM inh, Mtb bLac sens, RecA intein inh, Rv3671c inh)
COc1ccc(C(=O)N2CCC2(C)C(=O)NC(C)C)cc1OC (centres undefined)	none (no result: Mtb UGM inh, Mtb bLac sens, RecA intein inh, Rv3671c inh)
COc1ccc(S(=O)(=O)N(C)c2nc3ccccc3n3c(CC(C)C)nnc23)cc1	FBA Mtb inh 56
CCOC(=O)N1CCN(C(=O)CCc2c(C)nc3c(c(C)nn3-c3ccc(C)c(C)c3)c2C)CC1	none
COc1ccc(C2NC(=O)c3ccccc3N2)cc1OC (centres undefined)	none
CCOc1ccccc1N=c1oc2cc(O)ccc2cc1C(=O)NCC1CCCO1 (centres undefined)	FBA Mtb inh 166 (no result: RecA intein inh)
Nc1nonc1-n1nnc(C(=O)N/N=C/c2ccc(Br)cc2)c1CSC1=NCCS1	RecA intein inh 31 (no result: Mtb UGM inh)
CCOC(=O)CNc1ccc2c(c1)OCO2	Mtb UGM inh 12
Cc1ccc2ncc(NC(=O)c3ccc(F)cc3)c(=O)n2c1	GDH-TPI inh 33
COc1ccc(S(=O)(=O)N2CCCCCC2)cc1C(=O)NC1(C)CCS(=O)(=O)C1 (centres undefined)	none
CC(=O)Nc1ccc2nc(NC(=O)CN3CCOCC3)sc2c1	none
O=C(COc1ccc2c3c(c(=O)oc2c1)CCC3)N1CCCC1	none
COc1ccc(/C=N/NC(=O)c2c(C)nc3ccc(Br)cn23)cc1OC	GDH-TPI inh 46
COc1ccc2sc(N(CCN(C)C)C(=O)/C=C/c3cccs3)nc2c1	none
OC(c1ccccc1)(C1CCCCC1)C(CN1CCOCC1)c1ccccc1 (centres undefined)	none
O=C(/C=C/c1ccco1)NCC(=O)N/N=C/c1ccccc1[N+](=O)[O-]	none
CCC(C)n1c(O)c(C=NCCc2ccccc2)c(=O)[nH]c1=S (centres undefined)	GDH-TPI inh 55
COc1ccccc1C(=O)N1N=C(c2ccc(NS(C)(=O)=O)cc2)CC1c1cccs1 (centres undefined)	none
C#Cc1ccc(C(=O)Nc2cc(C(N)=O)ccc2N2CCOCC2)cc1	Mtb bLac sens inconclusive, GDH-TPI inh 32
Cc1ccccc1-n1c(C)cc(/C=N/NC(=O)c2ccncc2)c1C	GDH-TPI inh 31
CC(C)(NO)/C(=N\O)c1ccccc1	FBA Mtb inh 54
CN(C)/C=C/C(=O)c1ccc(Cl)cc1	GDH-TPI inh 48.0
O=C(Nc1nnc(S(=O)(=O)Nc2ccccc2)s1)c1ccccc1Cl	none
N#Cc1nc(/C=C/c2ccccc2)oc1NCCCN1CCOCC1	FBA Mtb inh active
CC(/C=N/NC(=O)c1nnn(-c2nonc2N)c1CN1CCCCC1)=C\c1ccccc1	GDH-TPI inh 34
O=C(CSc1n[nH]c(-c2ccc(S(=O)(=O)NC3CCCCC3)cc2)n1)N1CCCC1	FBA Mtb inh 125
O=C(/C=C/c1ccccc1Cl)c1ccc(O)cc1	GDH-TPI inh 35
COc1c2ccoc2c(OC[C@@H](OC(C)=O)C(C)(C)O)c2oc(=O)ccc12	none (no result: RecA intein inh)
O=C(O)c1ccc2ncc(NC(=O)c3ccc(F)cc3)c(=O)n2c1	none
Cc1cccc(S(=O)(=O)NCCC(=O)OC(C)C(=O)NC(=O)NC2CCCCC2)c1 (centres undefined)	none
CNc1cncc(-c2ccc(F)c(F)c2)n1	FBA Mtb inh 168 (no result: Mtb UGM inh, Mtb bLac sens, RecA intein inh, Rv3671c inh)
Cc1cccc(C(C)Nc2ccc([N+](=O)[O-])cn2)c1 (centres undefined)	GDH-TPI inh 31
Cc1cc(C)n2cc(CSc3ccc(Br)cc3)nc2n1	none
O=C(OCC(=O)N1CCOCC1)c1c(Cl)ccc(Cl)c1Cl	none
O=C(Cc1ccccc1F)c1ccc(O)cc1O	none
CCCn1c(-c2cccc(F)c2)nc2c1c(=O)[nH]c(=O)n2Cc1ccccc1	none
Cc1ccc2nc3c(cc(C(=O)NC4CCCC4)c(=N)n3C3CCCCC3)c(=O)n2c1	FBA Mtb inh 134
CNc1cc(-c2ccc(OC)c(OC)c2)ncn1	none (no result: Mtb UGM inh, Mtb bLac sens, RecA intein inh, Rv3671c inh)
O=C(NCCc1ccccc1)c1cc2sccc2n1Cc1ccccc1	FBA Mtb inh 156

High-throughput results from PubChem.
